Assay outcomes from PubChem.
BCLXL inh = inhibitors of human Bcl-xL; inhibition, % at 10.9 µM; AID 2129; Q07817; GST-Bcl-xL / FITC-Bim BH3 peptide fluorescence polarization; hit rate 0.7% among 320,000;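 active = inhibition above the mean of all tested compounds plus 3 SD, cutoff set per campaign, cut at about 30% in these data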;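 also: 0% = DMSO wells and 100% = unlabeled Bim-BH3 peptide competitor; inhibitors lower millipolarization by displacing the labeled peptide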
Target sequence (Q07817 whole entry, looked up): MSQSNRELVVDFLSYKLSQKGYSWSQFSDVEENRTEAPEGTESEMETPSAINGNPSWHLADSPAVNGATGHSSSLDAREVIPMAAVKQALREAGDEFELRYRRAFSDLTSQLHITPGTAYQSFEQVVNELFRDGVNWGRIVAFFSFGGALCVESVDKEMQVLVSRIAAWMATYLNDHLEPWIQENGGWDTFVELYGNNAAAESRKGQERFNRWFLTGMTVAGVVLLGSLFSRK
MCL1-BIM inh = inhibitors of human MCL1 binding to BIM-BH3 peptide; Q07820; GST-MCL1 / FITC-Bim-BH3 fluorescence polarization; inhibition, % at 10.9 µM; hit rate 0.68% among 320,000; AID 2057;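 active = inhibition above the mean inhibition of all tested compounds plus 3 SD, set per campaign, cut at about 40% in these data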;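 also: 0% = DMSO wells and 100% = unlabeled Bim-BH3 peptide control; higher means more loss of mP so more displacement of Bim peptide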
E coli Lon inh = inhibits E. coli Lon protease; purified E. coli Lon protease, fluorescence polarization; hit rate 0.42% among 360,000; inhibition, % at 7.94 µM; P0A9M0; AID 602123; in the data active = inhibition above about 13%, passing the limit was not always enough;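 also: 0% = enzyme with probe and DMSO and 100% = no enzyme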
EBV gp42 block = inhibitors of Epstein-Barr virus glycoprotein 42. hit rate 0.42% among 220,000. inhibition, % (tested at 21.74 µM). Fluorescence polarization binding assay, mP read-out; in the data active = inhibition above about 50%
Target sequence (Q1HVG2 whole entry, looked up): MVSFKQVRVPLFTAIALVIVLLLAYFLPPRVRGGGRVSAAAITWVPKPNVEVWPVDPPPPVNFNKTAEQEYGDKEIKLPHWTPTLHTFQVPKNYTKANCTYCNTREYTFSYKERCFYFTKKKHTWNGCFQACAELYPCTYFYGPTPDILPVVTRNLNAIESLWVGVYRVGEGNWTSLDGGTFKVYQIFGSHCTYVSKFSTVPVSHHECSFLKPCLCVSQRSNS
GLD-1 RNA inh = GLD-1-TGE RNA interaction inhibition (C. elegans); inhibition, % at 5.96 µM; AID 2280; purified GLD-1 + fluorescein TGE RNA, fluorescence polarization; Q17339; hit rate 0.44% among 320,000;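 active = percent inhibition above a per-plate cutoff, the plate mean of test compounds plus 3 SD, cut at about 30% in these data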;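 also: 0% = DMSO wells with GLD-1 and probe and 100% = wells lacking GLD-1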
MEX-5 binding = C. elegans MEX-5 TCR-2 RNA binding activity. MEX-5/FITC-TCR2 RNA binding, fluorescence polarization; active compounds read low. hit rate 0.38% among 300,000. Q9XUB2. activity score (negative = inhibition of binding), % at 10 µM;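 active = inhibition past about -25% in most replicates, and total fluorescence under double the plate's negative control median, limit read from the data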;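 also: 0% = DMSO and -100% = 5 µM competing unlabeled TCR2 RNA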
eLon confirm = E. coli Lon inhibition confirmation. shares compounds with E coli Lon inh. purified E. coli Lon, fluorescence polarization. inhibition, % at 7.94 µM. hit rate 31% among 1,400. AID 602230; in the data active = inhibition above about 16%;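 also: 0% = enzyme with probe and DMSO and 100% = no enzyme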
* hit, by the source's call; . = no result shown; + = active, no number. A selection: hits, their analogues and other compounds. The true share with any hit is near 1.4%.

SMILES	BCLXL inh	MCL1-BIM inh	E coli Lon inh	EBV gp42 block	GLD-1 RNA inh	MEX-5 binding	eLon confirm
C=CCN1[C@@H](Cc2ccccc2)COc2cc(N3CCSCC3)ccc2S1(=O)=O	.	.	-0.6	.	.	.	.
Cc1ccc(-n2cc(CN3CCC(O)(c4ccccn4)CC3)c(-c3ccc(F)cc3)n2)cc1	4.8	6.2	-8.7	-2.3	8.3	-1.2	.
O=C(N/N=C/C1C(c2ccccc2)C1(Cl)Cl)c1cccc(Cl)c1 (centres undefined)	2.9	3.2	22.3*	3.4	8.2	0.0	-1.9
COCCn1c(SCC(=O)Nc2cccnc2Cl)nc2ccccc2c1=O	1.7	4.9	3.0	.	3.9	.	.
O=[N+]([O-])c1ccc(N2CCN(Cc3ccccc3)CC2)c2c1no[n+]2[O-]	.	.	32.4*	.	.	.	5.1
COc1ccc(Cl)cc1N(CC(=O)Nc1ccccc1C(=O)N1CCCC1)S(C)(=O)=O	3.1	-0.9	17.6*	.	-2.4	-2.1	-5.7
CC(Sc1nnc(COc2ccc(Cl)cc2)o1)C(=O)Nc1ccc(N2CCOCC2)cc1 (centres undefined)	.	.	11.0	.	.	.	.
CCC(=O)N(CCc1ccc(OC)c(OC)c1)Cc1cc2ccc(C)cc2n2nnnc12	0.2	3.8	15.7*	-10.8	-0.1	-0.5	10.0
Cc1ccccc1/C=C/c1cc[n+](C)cc1	-6.5	-11.9	2.9	-37.3	2.3	2.6	.
Brc1ccc(-c2cnnc(N3CCCC3)n2)cc1	11.2	15.3	22.5*	-1.1	-1.6	-2.8	-8.1
Cc1cc2cc(CNC(=O)c3ccc(S(=O)(=O)N4CCCC4)cc3)ccc2n1C	8.0	3.6	23.4*	-5.2	22.4	0.6	5.6
Nc1cccc2c(O)cc(S(=O)(=O)O)cc12	.	.	64.8*	.	.	.	12.1
Cc1cc2cc(CNC(=O)c3ccc(S(=O)(=O)N4CCCCC4)cc3)ccc2n1C	16.6	21.6	16.0*	17.6	28.4	1.1	-9.5
CC(=O)N(c1ccc2oc(=O)sc2c1)S(=O)(=O)c1ccccc1	14.8	25.8	7.9	-7.0	4.8	-0.7	.
CC(=O)N1CCN(c2nnc(-c3ccccc3)c3ccccc23)CC1	2.4	3.0	4.3	.	-3.1	-0.9	.
CCN(CC)CCCN1C=C2C(=O)C(C)(OC(=O)CCc3ccccc3)C(=O)C=C2C=C1c1ccc(C#N)cc1 (centres undefined)	19.7	13.1	0.4	13.8	3.6	-2.8	.
O=S(=O)([N-]c1nc2ccccc2nc1-[n+]1ccccc1)c1ccccc1	0.3	-3.1	12.3	-18.2	0.4	0.7	.
CNC(=O)Cn1ncc2c(C)n(Cc3ccc(C)cc3)c(C)c2c1=O	2.5	0.8	-0.5	-9.9	5.9	-1.8	.
COc1ccccc1NC(=O)Nc1ccccc1N1CCOCC1	3.3	5.3	7.1	-16.2	0.7	-1.0	.
CCN(CC(=O)NCCC1=CCCCC1)S(=O)(=O)c1ccccc1	1.5	1.7	-13.5	1.6	4.8	4.3	.
CCNC(=O)C1(C)CCN(C(=O)c2ccc(F)c(Cl)c2)C1 (centres undefined)	.	.	-4.7	.	.	.	.
CCCOc1ccc(-c2c(C(=O)N/N=C(\C)c3cccnc3)nnn2-c2nonc2N)cc1	0.4	-5.0	-0.4	.	0.3	-2.2	.
CN1CCN(c2ccccc2NC(=O)c2ccc3c(c2)OCCO3)CC1	-2.2	-1.0	15.8*	.	-5.8	-0.1	2.7
COC(=O)CCCC[C@@H]1SC[C@@H](NC(=O)OC)[C@@H]1NC(=O)OC	2.9	-3.4	-1.1	5.5	8.0	-2.2	.
COc1ccc(Oc2nc(C)cc(C)c2S(=O)(=O)c2ccc(C)cc2)cc1	1.1	2.1	17.7*	0.5	-5.1	1.4	-3.7
COc1cc(C)c2c(c1C=O)Oc1c(c(C)c(O)c3c1C(O)OC3=O)OC2=O (centres undefined)	6.3	11.0	56.8*	-14.5	3.4	-2.0	16.0*
CC1CCc2nc(NC(=O)C3COc4ccccc4O3)sc2C1 (centres undefined)	3.9	8.7	33.9*	-17.0	-10.8	1.6	0.1
CCCCn1c(O)c(N=NC(=O)c2ccccc2NS(=O)(=O)c2cccs2)c2ccccc21	5.1	15.9	-3.7	-5.8	4.8	-0.3	.
COc1ccc(NC(=O)Nc2nccs2)cc1	1.5	3.8	16.5*	-14.1	3.1	-0.6	-2.7
